# Assay results published in PubChem BioAssay (NCATS).
# The other results are listed elsewhere or left out. Where a call stands in place of a potency, no number is given. Records with an inconclusive call do not appear. Activity calls are given as the source filed them. Calls follow the shape of the dose curve; as a rule, active = well fitted cell-killing curve with a large enough effect; inconclusive = small, poorly fitted or top-dose-only effect, or effect the other way; inactive = no such curve, though single readings can be large or run the other way.
# Assay: qHTS for Inhibitors of the vitamin D receptor (VDR): Hit Validation using a Cytotoxicity Assay (AID 602204); also: nearly all actives have a fitted effect of over 75% in size;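 as to potency: cells co-treated with VDR agonist LG190178 at 300 nM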
# Conditions: cytotoxicity counter-screen, cell viability; series mostly up to 48.3 µM
# Description: The vitamin D receptor (VDR) is a ligand-activated transcription factor and is partially responsible for the regulation of the endocrine system. This includes the transcriptional regulation of genes involved in the production of the parathyroid hormone (PTH) and the regulation of the blood calcium level. High levels of PHT can cause hypercalcemia in the case of primary and tertiary hyperparathyroidism. The VDR-mediated gene regulation, activated by its ligand 1,25-dihydroxyvitamin D3 (1,25-(OH)2D3), is governed by the recruitment of coactivators. Our hypothesis is that small molecules, with the ability to inhibit the interaction between VDR and certain coactivators, are able to selectively modulate VDR-mediated transcription. Our long term objective is the application these VDR-coactivator inhibitors to study the role of VDR-coactivator binding for specific VDR regulated genes. Ultimately, these molecules can be developed into new treatments for hypercalcemic hyperparathyroidism. No small molecule or non-peptide inhibitors are known for the VDR-coactivator interaction.
# In a collaboration between the University of Wisconsin, Milwaukee and the NIH Chemical Genomics Center (NCGC) a HTS-compatible enzymatic assay was developed. The assay uses fluorescence polarization as its read-out to measure the inhibition between VDR and coregulator peptide SRC2-3 exerted by small molecules. This assay was used to screen the NIH Molecular Libraries Small Molecule Repository (MLSMR). Cytotoxicity caused by screening compounds is a major concern for cell-based assays. This assay quantifies the amount of ATP generated by living cells and compounds that are active in this assay are undesirable for the project due to cytotoxicity. High concentrations of cycloheximide (protein synthesis inhibitor) and DMSO were used as positive and negative control, respectively.
# NIH Chemical Genomics Center [NCGC]
# NIH Molecular Libraries Probe Centers Network [MLPCN]
# Assay Submitter (PI): Alexander Arnold, University of Wilwaukee
# Plate: 384 white, solid bottom, tissue culture treated
# Step 1: Plate 20,000 cell per well (32 uL)
# Step 2: 4 hours incubation
# Step 3: Add screening compounds
# Step 5: 18 hour incubation
# Step 6: Add Cell-Titer Glo (25 uL)
# Step 7: 30 minutes incubation
# Step 8: Read luminescence
# Potency is read from the fitted curve at half-maximal effect.
row,Structure (SMILES),Potency
1,C=CCOc1ccc(/C=C2/C(=O)ON=C2C)cc1OCC,inactive
2,COc1ccc(OCc2nnc3n2N=C(c2ccccc2)C(CC(=O)O)S3)cc1 (centres undefined),inactive
3,c1ccc2c(C[n+]3csc4ccccc43)cccc2c1,inactive
4,O=c1[nH]c(/C=C\c2cccc(C(F)(F)F)c2)nc(O)c1[N+](=O)[O-],inactive
5,O=C(/C=C/c1ccc(Cl)c([N+](=O)[O-])c1)c1cccnc1,inactive
6,CCOc1ccc(N(Cc2ccccc2)C(=O)c2nc(S(C)(=O)=O)ncc2Cl)cc1,16.8 µM (active)
7,CCOC(=O)c1sc(=S)n2c1[nH]c(=O)c1ccc(C(=O)OC)cc12,inactive
8,O=C(/C=C/c1ccc(Cl)cc1Cl)c1cccnc1,inactive
9,Cc1cccc(CS(=O)(=O)c2ncc(Cl)c(C(=O)Nc3ccc(F)cc3)n2)c1,11.2 µM (active)
10,O=C(/C=C/c1ccccc1)c1ccccc1O,inactive
11,Cc1nc(-c2ccccc2)sc1C(=O)/C=C/c1ccccc1,inactive
12,CCCCS(=O)(=O)c1oc(-c2cccs2)nc1S(=O)(=O)c1ccccc1,9.47 µM (active)
13,O=[N+]([O-])/C=C/c1ccc2c(ccn2Cc2ccccc2)c1,9.2 µM (active)
14,Cc1cc(C)nc(S/C=C/C(=O)c2ccccc2)n1,23.8 µM (active)
15,O=C1C=C(c2ccc(Cl)cc2)C(=O)N1Nc1ccccc1,23.1 µM (active)
16,Cc1ccc(-c2nc3ccccn3c2Nc2c(C)cccc2C)o1,inactive
17,CSc1nnc(NC(=O)c2nc(S(=O)(=O)Cc3ccc(C)cc3)ncc2Cl)s1,16.4 µM (active)
18,COc1ccc(CS(=O)/C(Cl)=C(/Cl)C(=O)Nc2ccc(OC)nc2)cc1 (centres undefined),2.59 µM (active)
19,CC(=O)N1CC[n+]2c(-c3ccc([N+](=O)[O-])cc3)csc21,inactive
20,CC1CCN(C(=S)c2ccc(-c3ccc(Cl)cc3Cl)o2)CC1,inactive
21,C[C@@H](NC(=O)OC(C)(C)C)c1nnc(S(=O)(=O)Cc2ccccc2)o1,inactive
22,Cc1cccc([C@H]2[C@@H]3C=CC[C@@H](C)[C@@H]3C(=O)N2Cc2ccccc2)c1,23.8 µM (active)
23,O=c1cc(CO)oc(C(Nc2cccc(C(F)(F)F)c2)c2ccccn2)c1O (centres undefined),inactive
24,Cc1cccc(Oc2c([N+](=O)[O-])c(=O)n(C)c3ccccc23)c1,inactive
